Only some compounds are listed: those with a hit (about 5.5% of all), similar ones and a draw of the others.
Sfp PPTase inh: inhibitors of Bacillus subtilis Sfp phosphopantetheinyl transferase; actives 3.5% (n = 310,000); Biochemical Sfp PPTase activity, qHTS; Q9F4F7; Potency, µM, inactives show largest response in the series, negative = inhibition, actives largely listed as inhibitors;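 note: the enzyme is Sfp with the accession as filed and its product quenches rhodamine fluorescence; potency is the fitted concentration of half-maximal effect; 0% = enzyme reaction without inhibitor and -100% = no enzyme wells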
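Fluorescence-quenching assay with 15 nM Sfp, 5 uM rhodamine-CoA and 12.5 uM BHQ-2-labelled ybbR peptide in pH 7.6 Hepes/MgCl2 buffer. Enzyme was pre-incubated with compound for 15 min at room temperature. Rate was taken from the 30-min fluorescence change (525/598 nm).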
Giardia kill: Giardia lamblia killing | actives 0.15% (n = 340,000) | Giardia lamblia trophozoite viability | activity change, % at 7.66 µM, hits read low; in the data active = activity change below about -80%; inconclusive = between about -30% and that limit;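 note: parasites exposed to compound for two days anaerobically before the ATP read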
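Trophozoite viability was measured as ATP-dependent luminescence, read 15-30 min after reagent addition. Before that, parasites at 100 cells/well were exposed to compounds for 48 h, anaerobically, at 37 deg C.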
FBPA coupling cs: counter-screen for Giardia aldolase inhibitors: coupling enzyme system | coupling enzyme system counterscreen, AmpLite Red fluorescence | activity change, negative = inhibition, % at 58.2 µM, hits read low | actives 0.67% (n = 290,000); in the data active = activity change below about -30%
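First, compound is pin-transferred into glyceraldehyde-3-phosphate coupling-enzyme reagent at 57.5 uM final and held 10 min at RT. Next, substrate, coupling system and AmpLite Red are added. After 20 min RT, fluorescence (525/598 nm) is read.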
ELG1 repair inh: inhibitors of ELG1-dependent DNA repair in HEK293T cells; HEK293T ELG1-luciferase reporter, luminescence, 16 h; DNA damage induced by 5-fluorouridine; Potency, µM (series often up to 46.1 µM), for the others: at the top dose activity change, negative = inhibition, usual class: inhibitors; actives 2.3% (n = 330,000); AID 504467; note: potency is the fitted concentration of half-maximal effect; nearly all actives have a fitted effect of over 55% in size
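Step one: seed 2,000 cells per well. Step two: pin-transfer compound or DMSO alongside 5-fluorouridine. Step three: incubate 16 hr, 37 °C, 5% CO2. Step four: add ONE-Glo, wait 30 min, read luminescence.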
Starred values were filed as active, the others as inactive; u = inconclusive; x = not tested or not shown; ! = not active in a repeat. Unless noted, calls come from the whole dose curve; as a rule, active = well fitted curve in the direction sought with a large enough effect; inconclusive = small, poorly fitted or top-dose-only effect, or another doubt; inactive = no such curve, though single readings can be large; an effect the other way counts as inactive or inconclusive. Unless noted, % is set by controls: 0 for no effect and ±100 for the full control effect.

SMILES | Sfp PPTase inh | Giardia kill | FBPA coupling cs | ELG1 repair inh
Cc1cc(Nc2ccc(C)c(Cl)c2)nc(N2CCOCC2)n1 | -6% | 4 | -7 | 21µM*
CC(Sc1nc(N)cc(=O)[nH]1)C(=O)Nc1sc2c(c1C#N)CCCC2 (stereo not given) | 7% | 14 | 4 | 8.2µM*
c1cncc(-c2nccc(NCc3cccs3)n2)c1 | -18% | x | 2 | x
CN(Cc1ccco1)c1ncncc1-c1ccccc1Cl | 79µM* | x | 0 | x
O=C(NCc1ccccc1)c1csc2c1CCCCC2 | 22% | -3 | 2 | 21%
Cc1ccc(C2=NN(C(=O)CCC(=O)O)C(c3cn(-c4ccccc4)nc3-c3ccc(C)cc3)C2)cc1 (stereo not given) | 89µM* | -24 | -3 | 21%
O=C1C(Cl)=C(NCCN2CCCCC2)C(=O)c2ccccc21 | 1% | 4 | -37* | 21µM*
Cc1ccc2oc3c(c(=O)c2c1)C(c1cccc(Cl)c1)N(CCCN1CCOCC1)C3=O (stereo not given) | 8% | -11 | -1 | 10µM*
CC1(C)CCc2cc(S(=O)(=O)N3CCN(S(=O)(=O)c4c(F)cccc4F)CC3)ccc2O1 | x | 3 | x | u
CC1CCN(C(=O)CSc2nc(=O)n3ccccc3n2)CC1 | x | 16 | x | -6%
Cc1ccc(C)c(-c2nnc(NC(=O)Cc3ccc(F)cc3)o2)c1 | 21% | -15 | 0 | -4%
O=C(c1ccc(CNS(=O)(=O)c2ccc(Br)cc2)cc1)N1CCCCC1 | 12% | 7 | -1 | 11%
CC(C)c1ccccc1NC(=O)CCCC(=O)O | 6% | 14 | 5 | -3%
O=C(CSc1nc(-c2ccccc2)nc2c1Cc1ccccc1O2)Nc1ccc(C(=O)O)cc1 | 79µM* | -4 | 18 | -8%
O=c1cnc2cnc(Oc3ccccc3)nc2n1C[C@H]1CCCO1 | 1% | x | 2 | x
O=C(CSc1nc(-c2ccccc2)cc(C(F)(F)F)n1)c1cccc([N+](=O)[O-])c1 | -7% | -2 | 0 | 18µM*
CN1Cc2sc(NC(=S)NC(=O)c3ccccc3)c(C#N)c2CC1(C)C | 32µM* | 3 | -3 | u
O=S(=O)(Nc1ccc(NS(=O)(=O)c2ccccc2)c(Cl)c1)c1ccccc1 | x | 14 | x | x
COC(=O)c1ccc(NC(=O)Nc2ccc([N+](=O)[O-])cc2)cc1 | 2% | 13 | -4 | u
Cc1ncc([N+](=O)[O-])n1CCOC(=O)NC(NCc1ccccc1)C(Cl)(Cl)Cl (stereo not given) | 3% | u | 1 | -6%
O=C(CN1CCN(S(=O)(=O)c2ccc(Br)cc2)CC1)c1ccc(O)c(O)c1 | 79µM* | 2 | x | 4%
CCCCS(=O)(=O)N1CCc2nc(-c3ccccc3)c3c(c2C1)CO[C@@H](C)C3 | -14% | x | 1 | x
O=c1c(O)c(-c2ccc(O)c(O)c2)oc2cc(O)ccc12 | 40µM*! | 1 | -7 | x
CCOc1ccc(S(=O)(=O)N2CCN(CC(O)COc3cccc([N+](=O)[O-])c3)CC2)cc1 (stereo not given) | -8% | 2 | -1 | 15µM*
COc1cc(NC(=O)CSc2nc(C3CC3)nc3ccccc23)cc(OC)c1 | -14% | 8 | 0 | -17%
SMILES | Sfp PPTase inh | Giardia kill | FBPA coupling cs | ELG1 repair inh
Cc1ccc(S(=O)(=O)CC(=O)Nc2ncc([N+](=O)[O-])s2)cc1 | 2% | -84* | 6 | -25%
O=C1CC(NS(=O)(=O)c2cccs2)CN1c1cccc(F)c1 (stereo not given) | x | 25 | x | 14%
CC(C)[C@H](NC(=O)N1CCn2c1nc1ccccc12)C(=O)N1CCCCC1 | 7% | 13 | x | 3%
CCOC(=O)c1cc(-c2ccccc2)sc1NC(=O)c1ccc(OC)c(OC)c1 | 32µM* | 19 | 8 | -7%
CCOC(=O)C1CCN(C(=O)Cn2c(=O)c3cccn3c3cccnc32)CC1 | 12% | 3 | 0 | 2%
CCSC1=C(C#N)C(c2ccc(Cl)cc2)C2=C(CCCC2=O)N1 (stereo not given) | 5% | -21 | -5 | -30%
CO[C@@H]1COC(=O)CC=C[C@@H](C)[C@@H]2C=C[C@H](O)[C@@H](COC(=O)C/C=C\[C@H]1C)O2 | 14% | x | -2 | x
COC(=O)c1cc(-c2ccccc2)sc1NC(=O)CN1C(=O)c2ccccc2C1=O | 20µM* | -16 | -3 | 3%
O=C(Cc1ccc(Br)cc1)Nc1ccc(S(=O)(=O)Nc2ncccn2)cc1 | -8% | 10 | 9 | -5%
COc1ccc(-c2cc(=Nc3ccc(C)cc3)c3ccccc3o2)cc1 | u | 5 | -6 | u
COc1cccc(/C=C/C(=C2/C(=O)N(c3ccccc3)N=C2C)c2ccccc2)c1OC | 3% | 5 | -6 | 7.3µM*
O=c1c2ccccc2cnn1-c1nc2ccccc2[nH]1 | 20% | -91* | -3 | u
COc1ccccc1OCC(=O)Nc1nc(C)c(C)s1 | 7% | 9 | -1 | u
CC(=O)c1ccc(-c2ccc(C(=O)Nc3nc(-c4ccccn4)cs3)o2)cc1 | x | -29 | x | 18µM*
NC(=O)C1CCN(C(=O)COc2ccc(S(=O)(=O)NC3CCCC3)cc2)CC1 | 8% | 14 | 1 | 2%
CCOC(=O)C1=C(c2ccccc2)c2ccc(OC)cc2N(S(=O)(=O)C(F)(F)F)C1C(=O)OCC (stereo not given) | -2% | -23 | -6 | 15µM*
COCCn1c(SCC(=O)c2[nH]c(C)c(C(C)=O)c2C)nc2ccccc21 | 3% | -5 | -2 | 26µM*
CN(C)/C=C1\NC(=S)N(c2ccc(Cl)cc2)C1=O | 32µM* | 3 | 0 | 10%
N#CC1=C2SCN(Cc3ccccc3)CN2C(=O)CC1c1ccccc1F (stereo not given) | 2µM* | 6 | -12 | 12%
COc1ccc(Br)cc1/C=N/N1C(=O)CSC1=S | -9% | -22 | -2 | -18%
COc1ccc(CNC(=O)/C=C/c2cc([N+](=O)[O-])ccc2OC(F)F)cc1 | -17% | -11 | 4 | -24%
O=C(Nc1cccc(S(=O)(=O)N2CCCCC2)c1)c1ccc(Cl)nc1 | x | -6 | x | 21µM*
O=c1cc(-c2ccc(O)cc2)oc2c([C@H]3O[C@@H](CO)[C@@H](O)[C@@H](O)[C@@H]3O)c(O)cc(O)c12 | -3% | x | 3 | x
O=C(NCc1ccco1)c1nn2c(C(F)(F)F)cc(-c3cccs3)nc2c1Cl | 21% | -18 | -2 | 14%
CCCCNC(=O)c1ccc2nc(-c3cccs3)c(-c3cccs3)nc2c1 | x | -2 | x | x
SMILES | Sfp PPTase inh | Giardia kill | FBPA coupling cs | ELG1 repair inh
CCOC(=O)c1c(-c2ccc(F)cc2)csc1NC(=O)C1CCCO1 (stereo not given) | 22µM* | 1 | 5 | u
O=C(O)C1CSC(CCc2ccccc2)N1 (stereo not given) | 79µM* | -6 | 3 | -2%
O=S(=O)(c1ccccc1Br)N(Cc1ccccc1)Cc1ccco1 | -1% | -7 | 1 | x
Cc1cc(C)nc(N2CCCC(C(=O)Nc3nnc(C)s3)C2)n1 (stereo not given) | 11% | -6 | 0 | 3%
CC(=O)Nc1ccc(S(=O)(=O)NC2CCCCCC2)cc1 | 3% | -1 | 2 | -1%
CCSC1=C(C#N)C(c2ccccc2OC)CC(=O)N1 (stereo not given) | 2% | 14 | 0 | 11%
CCN1CCN(Cc2ccc(NC(=O)c3ccc(C)c(NC(=O)c4cc(-c5ccc(Br)cc5)n[nH]4)c3)cc2C(F)(F)F)CC1 | 79µM* | 29 | -1 | u

Screens as filed in PubChem.
